# From PubChem BioAssay AID463173 (ICCB-Longwood Screening Facility, Harvard Medical School, 2010)
# Hit rate of the full screen: of about 52,000 compounds, about 4,300 (8.3%) were called active. For the sample, actives were picked, then their nearest neighbours and some compounds at random. Values without a mark were called inactive. Rule as the data show it: active = survival mostly below about 52% (no sharp cut-off); inactive = mostly above about 56%.
# Tested on: DeltatarO mutant
# Experiment: growth inhibition of S. aureus wild type versus tarO mutant, primary screen, teichoic acid synthesis inhibitors, RN4220, OD600 (AID 463173)
# Conditions: OD600, 18 h, active compounds read low, screened at 18.75 µg/mL (by protocol)
row,SMILES,survival
1,COc1ccc(CNC(=O)c2cc(-c3ccc(OC)cc3)nc3n[nH]c(-c4cccc([N+](=O)[O-])c4)c23)cc1,68%
2,CCC(=O)N1c2ccc(S(=O)(=O)CCC(=O)NCc3ccccc3OC)cc2CC1C (stereo not given),90%
3,O=C(NC1CCCCC1)c1ccc2c(c1)N(Cc1cccc(F)c1)C(=O)c1ccccc1S2,88%
4,COc1ccc(Cl)cc1NC(=O)c1nn(C)c2c1CS(=O)(=O)c1ccccc1-2,53%
5,CCCCOc1cccc(C(=O)N(Cc2ccc(Cl)cc2)C2CCS(=O)(=O)C2)c1 (stereo not given),54%
6,Cc1ccc(-c2nc(S(=O)(=O)c3ccc(F)cc3)c(N3CCN(c4ccccc4)CC3)o2)cc1,72%
7,COc1ccc(Cn2cc(C(=O)c3ccc(F)cc3)c(=O)c3cc4c(cc32)OCCO4)cc1,66%
8,COc1ccc(S(=O)(=O)NCc2ccc3c(c2)CCN3C(=O)c2ccc(C)cc2)cc1Cl,112%
9,Cc1ccccc1CS(=O)(=O)Cc1ccc(C(=O)NCc2ccc(F)cc2)o1,47% (active)
10,COc1ccc(CN=C(N)N=C(N)N)cc1,95%
11,COC(=O)CN1C(=O)CSc2ccc(S(=O)(=O)Nc3cccc(Br)c3)cc21,37% (active)
12,COc1ccc(CNC(=O)CCC2N=C3c4ccccc4N=C(SCc4cccc(F)c4)N3C2=O)cc1 (stereo not given),117%
13,CCNC(=O)c1c(C)oc2ncn(C)c(=O)c12,91%
14,CSCCC(NS(=O)(=O)c1ccc2c(c1)oc(=O)n2C)C(=O)NCc1ccc(Cl)cc1 (stereo not given),92%
15,Cc1ccc(F)c(NC(=O)Nc2ccc3snnc3c2)c1,97%
16,CC(Sc1ncc(S(=O)(=O)c2ccc(C(C)C)cc2)c(N)n1)C(=O)Nc1ccccc1 (stereo not given),60%
17,COc1ccc(CNC(=O)c2ccc3nc(CCc4ccccc4)oc3c2)cc1OC,79%
18,CCCCN(CC)CCNC(=O)c1nn(C)c2c1CS(=O)(=O)c1ccccc1-2,56%
19,Cc1ccc(NC(=O)/C(C#N)=C\c2ccc(Cl)cc2Cl)cc1C,29% (active)
20,CSc1ncc(C(=O)N2CCN(c3cc(C)ccc3C)CC2)c(C)n1,72%
21,CCOCCCNC(=O)C1CCCN(c2ncnc3onc(C)c23)C1 (stereo not given),68%
22,CCOc1ccc(NC(=O)Cn2cc(C(=O)c3ccccc3)c(=O)c3cc4c(cc32)OCCO4)cc1,73%
23,COC(=O)c1cccc(CN2C(=O)SC(Nc3ccc(C)cc3)C2=O)c1 (stereo not given),50%

row,SMILES,survival
1,COc1ccc(C2NCCS2)cc1 (stereo not given),65%
2,Cc1ccc(NC(=O)c2oc3ccc(S(=O)(=O)N4CCCCCC4)cc3c2C)cc1Cl,86%
3,COc1ccc(NC(=O)c2cc(C)nc3c2c(C)nn3-c2cccc(Cl)c2C)c(OC)c1,88%
4,Cc1ccc(NC(=O)CN(C)S(=O)(=O)c2ccc3c(c2)CCC(=O)N3)c(C)c1,85%
5,Cc1ccc(-n2ncc3c(N4CCN(C)CC4)ncnc32)cc1C,89%
6,CCOc1ccc(-c2cnc(NCc3cccc(Cl)c3)n2C)cc1,30% (active)
7,COc1ccc(-c2c3c(=O)n(C)c(=O)n(C)c3cn2-c2cccc(N)c2)cc1,79%
8,Cc1cc(NC(=O)c2cc(-c3ccc(Br)cc3)on2)nn1Cc1ccc(Cl)cc1,155%
9,COCCn1c(C)cc(O)c(C(c2cccc(F)c2)N2CCN(c3ccccc3)CC2)c1=O (stereo not given),93%
10,CCOC(=O)c1cc(-c2ccc(F)cc2)n(CCC(=O)Nc2ccccc2OC)c1C,101%
11,COc1cccc(C(=O)Nc2ccc(-c3cc(C(F)(F)F)nn3-c3ccccc3)cc2)c1,46%
12,Cc1cccc(-n2c(=O)c3c4c(sc3n3cnnc23)CCCC4)c1,72%
13,COC(=O)c1sc(-c2ccccc2)cc1NC(=O)Nc1ccc(F)cc1,21% (active)
14,Cc1ccc(-n2ncc3c(NCCC4=CCCCC4)ncnc32)cc1C,119%
15,CCCCNC(=O)c1ccc2c(c1)N(Cc1ccc(F)cc1)C(=O)c1ccccc1S2=O (stereo not given),65%
16,Cc1ccc(CNC(=O)CN2CCN(Cc3ccc(F)cc3Cl)C2=O)cc1,79%
17,CC1CCCCN1C(=O)Cn1ncc2c3ccccc3n(Cc3ccccc3F)c2c1=O (stereo not given),32% (active)
18,COc1ccc(NC(=O)c2cnc(N3CCCCC3)c3ccccc23)cc1Cl,78%
19,CSc1ncc(Cl)c(C(=O)NCc2ccc(C)cc2)n1,84%
20,COc1ccccc1NC(=O)c1sc2nc(-c3cc4cc(Cl)ccc4oc3=O)[nH]c(=O)c2c1C,45% (active)
21,COc1ccc(CNC(=O)CN2C(=O)COc3ccccc32)c(OC)c1,89%
22,CCn1c2c(c(=O)n3ncc(C(=O)Nc4ccc(C(=O)OC)cc4)c13)CN(Cc1ccc(OC)cc1)CC2,81%
23,COc1ccc(-c2coc3c2c(C)cc2oc(=O)c(CC(=O)O)c(C)c23)cc1,42% (active)

row,SMILES,survival
1,CC(C)C[C@H](N)c1nnc(SCc2ccc(Cl)cc2Cl)o1,38% (active)
2,CCOCCCNC(=O)C1CCN(c2nn3cc(-c4ccc(F)cc4)nc3s2)CC1,86%
3,COc1ccc(C(=O)NCc2ccc3c(c2)CCN3C(=O)c2ccc(Cl)cc2)c(OC)c1,94%
4,CCOC(=O)c1cnc2c(OC)cccc2c1N1CCN(c2ccccc2F)CC1,1% (active)
5,O=C(NC1CCCCC1)c1c[nH]c2ccc(S(=O)(=O)Nc3ccccc3F)cc2c1=O,83%
6,Cc1ccccc1CSc1nc2cc(C(=O)NC3CCCC3)ccc2c(=O)n1Cc1ccccc1,107%
7,Cc1ccccc1C(=O)Nc1cccc(OCc2cc(=O)n3c(C)csc3n2)c1,96%
8,CCCN1C(=O)c2[nH]nc(-c3ccccc3)c2C1c1cccc(O)c1 (stereo not given),54%
9,CC(C)(C)OC(=O)N1CCC(c2c(C(=O)NCCN3CCOCC3)cnn2-c2ccc(F)cc2)CC1,73%
10,Clc1cccc(CNc2ncnc3c2nc2n3CCCC2)c1,88%
11,CCN1C(=O)c2ccccc2Sc2ccc(NC(=O)COc3ccc(Cl)cc3)cc21,91%
12,Cn1cc(-c2cc3n(n2)CCC(=O)N3CCCC(=O)Nc2ccccc2Cl)c2ccccc21,-5% (active)
13,COc1ccc(OC)c(CNC(=O)NCc2noc3ccc(C)cc23)c1,104%
14,O=C(CCSCc1ccc(Cl)cc1)N1CCN(c2ccccc2F)CC1,77%
15,COc1cccc(CNC(=O)Cn2c(=O)ccc3cc(S(=O)(=O)N4CCC(C)CC4)ccc32)c1,99%
16,Cc1nc2ccc(S(=O)(=O)CCC(=O)Nc3ccc(Cl)cc3)cc2s1,44%
17,COC(=O)c1ccc(-n2c(/C=C/c3cc(OC)c(OC)c(OC)c3)nc3cc(Cl)ccc3c2=O)cc1,80%
18,Cc1ccc(S(=O)(=O)Cc2ccc(C(=O)NCCc3ccc(Cl)cc3)o2)cc1,56%
19,CCOC(=O)c1sc(NC(=O)C(C)Oc2ccc(OC)cc2)c(C(=O)OCC)c1C (stereo not given),73%
20,COc1ccc(CNC(=O)C2CCN(S(=O)(=O)c3cccc(-c4noc(C)n4)c3)CC2)cc1,92%
21,O=C(CCn1c(=O)c2cccn2c2cccnc21)N1CCN(c2ccc(F)cc2)CC1,88%
22,CCN(CC)S(=O)(=O)c1ccc2c(c1)N(CC(=O)N1CCN(c3ccc(F)cc3)CC1)C(=O)CO2,94%
23,Cc1c(NC(=O)c2ccc(Cl)cc2)cc(C(C)C)c(O)c1S(=O)(=O)c1ccc(Cl)cc1,75%

row,SMILES,survival
1,COc1cccc(CSc2nc3ccncc3n2CC(=O)Nc2ccc(OC)c(OC)c2OC)c1,98%
2,COc1ccc(Nc2nnc(-n3nc(C)cc3C)c3ccccc23)cc1,85%
3,Cc1ccc(-c2nnc(Nc3cccc(O)c3)c3ccccc23)cc1S(=O)(=O)N1CCCCC1,60%
4,Cc1cc(C)c2c(=O)cc(C(=O)Nc3sc4c(c3C#N)CCCC4)oc2c1,12% (active)
5,Cc1ccc(N2C(=O)C(CC(=O)Nc3ccccc3)N(CCC3=CCCCC3)C2=O)cc1 (stereo not given),67%
6,Cc1cccc(N(CC(=O)NCCSCc2cccc(Cl)c2)S(=O)(=O)c2ccccc2)c1C,57%
7,Cc1cc(O)c(C(c2ccc(F)cc2)N2CCCCC2)c(=O)n1Cc1ccco1 (stereo not given),75%
8,CC(C)(C)C1CCc2c(sc(NC(=O)c3cccc(Cl)c3)c2C(N)=O)C1 (stereo not given),70%
9,CCC(C)Cn1c(/C=C/c2ccccc2)nc2ccccc21 (stereo not given),-1% (active)
10,Cc1c(Cl)cccc1NC(=O)CC(c1ccc(F)cc1)N1Cc2ccccc2C1=O (stereo not given),37% (active)
11,COCCn1c(C)cc(O)c(C(c2ccccc2Cl)N2CCN(c3ccccc3)CC2)c1=O (stereo not given),87%
12,COc1ccc(CNC(=O)c2cnc(N(C)C)nc2)cc1,73%
13,COc1cccc(CN2C(=O)C3(SCC(=O)N3c3ccc(C(C)C)cc3)c3ccccc32)c1 (stereo not given),55%
14,COc1ccc(-c2cc(C(F)(F)F)n3nc(C(=O)NCC45CC6CC(CC(C6)C4)C5)cc3n2)cc1,29% (active)
15,CC1CCC(NC(=O)c2ccc(CS(=O)(=O)c3cccc(C(F)(F)F)c3)o2)CC1 (stereo not given),75%
16,Brc1ccc(-c2nc3ccccn3c2Nc2ccc3c(c2)OCCO3)o1,85%
17,CCCCCNc1nc2c(-c3ccccc3)nnn2c2ccccc12,80%
18,O=C(CNS(=O)(=O)c1ccc(Cl)cc1)NN=C1CCCCC1,92%
19,Cc1c(Cl)cccc1Nc1sc(C(=O)c2ccccc2)c(N)c1S(=O)(=O)c1ccccc1,71%
20,COc1ccc(-n2nc(C(=O)N3CCCC(C)C3)c3c4ccccc4n(C)c3c2=O)cc1 (stereo not given),74%
21,Cc1ccc(-c2nn(CO)c(=S)o2)cc1,48% (active)
